IkB sig inh – IkB Signaling; ABC-DLBCL IkBa-CBG/CBR dual luciferase ratio, 4 h; response scale: scaled: untreated 0%, proteasome inhibitor 100%; Potency, µM (doses to about 57.1 µM), inactives show top-dose IkBa stabilization activation; actives 0.04% (n = 110,000); AID 445, 2006; active = well fitted curve in the direction sought with a large enough effect in the signal ratio, not every such curve was filed as active; inconclusive = small, poorly fitted or top-dose-only effect, or a change in a side signal; the % refers to the signal ratio;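 note: the direction sought is a rising ratio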
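In this assay, an IκBα–CBG68 fusion accumulates when IKK-driven degradation is blocked; native CBR normalizes for cell number. OCI-Ly3 cells were treated 4 h with compound and doxycycline, then green and red light read after Chroma-Glo addition.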
p53ts 39C tox – qHTS Screen for Compounds that Selectively Target Cancer Cells with p53 Mutations: Cytotoxicity of p53ts Cells at the Nonpermissive Temperature; AID 902, 2007; actives 1.5% (n = 130,000); H1299-p53A138V viability at 39C, ATP luminescence, 24 h; Potency, µM (doses to about 46.1 µM), for inactives: at the highest dose activity change, negative = cell killing, actives largely listed as cytotoxic; note: % is set by controls: 0 for no effect and ±100 for the full control effect; nearly all actives have a fitted effect of over 55% in size
p53ts 32C tox – qHTS Screen for Compounds that Selectively Target Cancer Cells with p53 Mutations: Cytotoxicity of p53ts Cells at the Permissive Temperature; H1299-p53A138V at 32C, ATP luminescence viability, 24 h; Potency, µM (top dose mostly 46.1 µM), for the others: top-dose activity change, negative = cytotoxicity, hits mostly cytotoxic; actives 0.93% (n = 130,000);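 note: 0% = DMSO and -100% = full killing by reference compound; nearly all actives have a fitted effect of over 55% in size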
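Cells: H1299 p53ts (A138V), 600/well, pre-incubated 16–30 h at 37C. Cpd up to 46 uM, 24 h, 32C. Readout: ATPlite luminescence, 20 min RT. Normalization: DMSO vs tamoxifen 100 uM. AC50 by Hill equation.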
ERK AVP inh – qHTS Assay for Inhibitors of the ERK Signaling Pathway using a Homogeneous Screening Assay. actives 0.99% (n = 72,000). AID 995, 2007. Potency, µM (doses to about 57.5 µM), without a hit: at the highest dose activity, negative = inhibition, most hits filed as inhibitors. HEK293-V1b, vasopressin-stimulated pERK AlphaScreen; note: % is set by controls: 0 for no effect and ±100 for the full control effect; nearly all actives have a fitted effect of over 55% in size
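HEK293 cells stably expressing V1b receptor, seeded overnight in 1% FBS, were treated with compounds for 30 min at 37C, then stimulated 5 min with 25 nM vasopressin; phospho-ERK read by AlphaScreen SureFire after lysis.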
Peg3 imprint – qHTS Assay for Compounds that Induce Erasure of Genomic Imprints; mouse ES Peg3-LacZ reporter, beta-gal luminescence, 40 h; Potency, µM (series often up to 60.7 µM), for inactives: at the top dose activity change, positive = activation, usual class: activators; actives 0.02% (n = 110,000); AID 1948, 2009
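Each well holds 300 Peg3LacZ-Neo (maternal) female ES cells incubated 40 h at 37C, 5% CO2. LacZ is measured by BetaGlo luminescence, with AC50 and maximum efficacy derived from dose-response curves.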
* marks the source's active call; other numbers are inactive results; ? = inconclusive; . = not tested or not shown; [ ] = another dose, or the depositor's remark. Most compounds without a hit are left out; they make up all but 2.3% or so of the library. Unless noted, calls come from the whole dose curve; as a rule, active = well fitted curve in the direction sought with a large enough effect; inconclusive = small, poorly fitted or top-dose-only effect, or another doubt; inactive = no such curve, though single readings can be large; an effect the other way counts as inactive or inconclusive. Potency is the fitted concentration of half-maximal effect.

SMILES	IkB sig inh	p53ts 39C tox	p53ts 32C tox	ERK AVP inh	Peg3 imprint
COC(=O)c1ccc(NC(=O)c2cccc(OC)c2)cc1	?	?	13µM*	?	-86%
COc1cc(O)c2c(O)c3c(c4c2c1[C@@]1(C4)C(C)=CCCC1(C)C)[C@H](O)[C@@]1(O)CC(=O)C(C(N)=O)=C(O)[C@]1(O)C3=O	7%[11.4 µM]	41%[9.22 µM]	43%[9.22 µM]	1%[11.5 µM]	-29%[10.9 µM]
O=C(Cn1ncc2c(=O)oc3ccccc3c21)Nc1cc(F)ccc1F	2%	6.3µM*	3%	.	?
O=C(OCC1CO1)C1CCCCC1C(=O)OCC1CO1 (stereo not drawn)	3%	32µM*	3%[1.84 µM]	11%	0%
CN(C)CCn1c(CO)nc2c1c(=O)n(C)c(=O)n2C	0%[11.4 µM]	0%[9.22 µM]	8%[9.22 µM]	-25%[11.5 µM]	-11%[10.9 µM]
CCN1CCN(c2cc(C)c3cc(NC(=O)c4cccc(Cl)c4)ccc3n2)CC1	?	2.5µM*	14µM*	.	2%[10.9 µM]
Nc1cc(C(=O)O)[nH]c(=O)n1	1%[11.4 µM]	5%[9.22 µM]	-1%[9.22 µM]	-2%[11.5 µM]	23%[10.9 µM]
CN(C)CCCN1c2ccccc2Sc2ccc3ccccc3c21	1%[11.4 µM]	-1%[9.22 µM]	-3%[9.22 µM]	-3%[11.5 µM]	-17%[10.9 µM]
N#Cc1nc(-c2ccc(F)cc2)oc1NCc1cccc2c1OCO2	6%	-4%	-9%	7.9µM*	-14%
O=C(c1cc2n(n1)C(C(F)(F)F)CC(c1ccco1)N2)N1CCc2ccccc2C1 (stereo not drawn)	?	-4%	4%	25µM*	-5%
Cc1cc(=O)c2c(O)c3c(O)cc(O)c4c5c(O)cc(O)c6c(O)c7c(=O)cc(C)c8c1c2c(c34)c(c65)c78	.	.	.	.	-25%
COc1cccc2sc(Nc3nnc(-c4ccccc4Cl)o3)nc12	?	13µM*	?	.	-49%
O=C(O)C1(C(=O)O)CCN(S(=O)(=O)c2ccccc2)CC1	2%[11.4 µM]	-3%[9.22 µM]	1%[9.22 µM]	-12%[11.5 µM]	0%[10.9 µM]
COC(=O)c1ccc(Cl)cc1NC(=O)N1CC=C(c2c[nH]c3ccccc23)CC1	2%	-4%	-1%	.	-6%[10.9 µM]
Nc1ccc2nc(-c3ccc(Cl)cc3)[nH]c2c1	?	10µM*	13µM*	.	-79%
C=C(C)CSC1=C(C#N)C(c2ccccc2Cl)CC(=O)N1 (stereo not drawn)	-1%	-17%	-4%	20µM*	-7%
O=C(O)CC[C@@H](NC(=O)c1ccccc1C(=O)O)C(=O)O	6%	19%	-2%	42%	.
CC(C)(C)N1C(=O)[C@H]2[C@H]3[C@H](O)[C@H](O)C/C(=N/OC[C@@H](O)COCc4ccco4)[C@@H]3CC[C@@H]2C1=O	.	12%[9.22 µM]	1%[9.22 µM]	10%[11.5 µM]	.
O=C1C=CC(=O)C2=C1C1c3ccccc3C2c2ccccc21	.	?	?	-10%	-73%
Cc1ccc(NC(=O)CSc2ncc3c(n2)-c2ccc(Cl)cc2N(C)S3(=O)=O)cc1F	2%	-17%	0%	.	2%[10.9 µM]
CC(=O)OC1CCC2C3CCc4cc(O)ccc4C3CCC12C (stereo not drawn)	.	3%	2%	?	-33%
O=C(NCCCCN1CCCC1)c1ccc(Cc2nc3ccccc3[nH]2)cc1	.	5%	0%	.	.
Cc1nc2sc(C(c3cccs3)N3CCOCC3)c(O)n2n1 (stereo not drawn)	?	?	13µM*	.	-71%
Clc1ccccc1-c1cncnc1NCc1cccs1	1%[11.4 µM]	-7%	6%	?	-1%
CCOc1ccc(CNc2cc(C)nc3nc(-c4cccc(C)c4)nn23)cc1OC	?	7.9µM*	-28%	.	-12%[10.9 µM]
SMILES	IkB sig inh	p53ts 39C tox	p53ts 32C tox	ERK AVP inh	Peg3 imprint
CO/N=C(\C(=O)N[C@@H]1C(=O)N2C(C(=O)O)=C(CSc3nc(=O)c(O)nn3C)CS[C@@H]12)c1csc(N)n1	-6%	7%	-5%	2%	.
COc1ccc(C2C3=C(CCCC3=O)Nc3nc4ccccc4n32)c(OC)c1OC (stereo not drawn)	0%	-8%	22%	34%	-12%
c1ccc(Nc2ncnc3c2oc2ccccc23)cc1	6%	-7%	1%	-19%	-27%
Cc1cc(N)n2ncc(-c3cccc(Br)c3)c2n1	3%	-4%	0%	-2%	-12%
COc1cccc2oc(-c3ccccc3)cc(=O)c12	.	7.9µM*	10µM*	-10%	-93%
CCCC(=O)Nc1ccc2nn(-c3ccc(CC)cc3)nc2c1	-5%	10µM*	-17%	.	-10%[10.9 µM]
CN(C)C=Nc1ncc2c([nH]c3ccccc32)c1C#N	-4%	-7%	-10%	25µM*	-20%
C#C[C@]1(O)CC[C@H]2C3CCC4=Cc5oncc5CC4(C)C3CCC21C (stereo partly drawn)	.	.	.	.	-15%
Cc1ccc(CSc2ncc(Cl)c(C(=O)NCc3ccccc3)n2)cc1	0%	-21%	-8%	.	-11%[10.9 µM]
Cn1c(=O)[nH]c(=O)c2c1nc(CN1CCN(c3cccc(Cl)c3)CC1)n2CCCc1ccccc1	7%	4µM*	5µM*	.	-79%
CCOc1ccc(/C=C/c2nc3ccccc3n2S(=O)(=O)c2ccc(Br)cc2)cc1	?	7.9µM*	7.9µM*	.	-14%[10.9 µM]
CN(C)CCN(Cc1ccco1)C(=O)c1cc2c(s1)-c1ccccc1OC2	-1%	13µM*	-9%	.	-21%[10.9 µM]
COc1ccc(Cl)cc1NC(=O)Cn1c(=O)n(CCCC(=O)NCCc2ccc(OC)c(OC)c2)c(=O)c2ccccc21	?	?	-19%	.	-9%[10.9 µM]
CN(N=O)c1ccc(/C=C\c2ccnc3ccccc23)cc1	1%[11.4 µM]	-2%[9.22 µM]	-5%[9.22 µM]	0%[11.5 µM]	-12%[10.9 µM]
CCOC(=O)C1CCCN(C(=O)c2cc3nc(-c4cccc(OC)c4)cc(C(F)(F)F)n3n2)C1 (stereo not drawn)	?	-6%	4%	16µM*	-31%
CCOc1cc(CNCCSc2nnnn2C)ccc1OCc1ccc(Cl)cc1Cl	?	13µM*	35µM*	.	-13%[10.9 µM]
COc1ccc(/C=C/C(=O)Nc2ccc3nc4c(c(Nc5ccccc5OC)c3c2)CCCC4)cc1	?	-7%	-8%	.	-35%[10.9 µM]
c1ccc2c(c1)oc1c(Nc3ccc(CN4CCOCC4)cc3)ncnc12	?	?	?	20µM*	-43%
COc1ccc(Nc2c3c(nc4ccc(NC(=O)/C=C/c5cccc(OC)c5OC)cc24)CCCC3)cc1OC	?	10µM*	10µM*	.	-34%[10.9 µM]
CC(CC(=O)O)(CC(=O)O)c1ccccc1	3%[11.4 µM]	9%[9.22 µM]	9%[9.22 µM]	9%[11.5 µM]	-3%[10.9 µM]
O=C(CSc1nc2scc(-c3ccco3)c2c(=O)n1-c1ccccc1)NCC1CCCO1 (stereo not drawn)	7.9µM*	9%	3%	?	-40%
